Here are results for six compounds from ChEMBL document CHEMBL1201862, “PubChem BioAssay data set” (2004).

Hit rate of the full screen: of about 360,000 compounds, about 11,000 (3.1%) were called active. Roughly 4% stayed inconclusive and do not appear here. The calls are words filed in the database; no cut-off is given here. The full list was thinned out, with actives kept by preference.

The assay addresses Thioredoxin glutathione reductase (Schistosoma mansoni) (UniProt Q962Y6). As to the kind of experiment: qHTS Assay for the Inhibitors of Schistosoma Mansoni Peroxiredoxins. [Related pubchem assays: 1011 (Confirmation Concentration-Response Assay for Inhibitors of the Schistosoma mansoni Redox Cascade ), 448 (Schistosoma Mansoni Peroxiredoxins (Prx2) and thioredoxin glutathione reductase (TGR) coupled assay)]. Type of assay: functional. A general note: In qHTS, concentration-response curves come from the screen itself.
With `CC(=O)N1CCc2cc(S(=O)(=O)Nc3ccc(C)cc3)ccc21`, the Potency was 316 µM (active). With `Cc1c(C(=O)N2CCCCC2)c(S(=O)(=O)NCCc2ccc(Cl)cc2)c(C)n1C` the entry was “inactive”. With `Cc1ccc(CNC(=O)C(=O)NCC2OCCN2S(=O)(=O)c2ccc3c(c2)OCCO3)cc1` (stereo unspecified) the figure was 631 µM (active); with `Nc1c2c(nn1-c1ccc(C(=O)O)cc1)CNC2`, “inactive”; with `Cc1ccc(CNC(=O)C(NS(=O)(=O)c2cccc3nsnc23)C(C)C)cc1` (stereo unspecified), “inactive”.

With `Cl.N[C@@H](CCC(=O)O)C(=O)O`, the Potency was 5.01 µM (active).
